The values that follow come from PubChem BioAssay (NCATS).

The nature of test [1]: qHTS for Inhibitors of the Functional Ribonucleoprotein Complex (vRNP) of Lassa (LASV) Arenavirus: LASV Primary Screen - GLuc reporter signal (AID 1347082; calls by dose curve; tested in HEK293 reporter line; further: nearly all actives have a fitted effect of over 60% in size).
Test [2] is described as follows: qHTS for Inhibitors of the Functional Ribonucleoprotein Complex (vRNP) of Lassa (LASV) Arenavirus: Viability assay - alamar blue signal for LASV Primary Screen (AID 1347083; calls by dose curve; tested in HEK293 reporter line; further: nearly all actives have a fitted effect of over 80% in size).
Test [3] can be described thus: qHTS for Inhibitors of the Functional Ribonucleoprotein Complex (vRNP) of Lymphocytic Choriomeningitis Arenaviruses (LCMV): Viability assay - alamar blue signal for LCMV Primary Screen (AID 1347085; calls by dose curve; tested in HEK293 reporter line; further: nearly all actives have a fitted effect of over 80% in size). Background: qHTS replaces the single test concentration by a dilution series.
Test [4] has as its target Nucleoprotein (Lymphocytic choriomeningitis virus (strain Armstrong)) (UniProt P09992). Put plainly: qHTS for Inhibitors of the Functional Ribonucleoprotein Complex (vRNP) of Lymphocytic Choriomeningitis Arenaviruses (LCMV): LCMV Primary Screen - GLuc reporter signal (AID 1347086). Further: nearly all actives have a fitted effect of over 70% in size.

Structures are written as SMILES. Results filed as inconclusive are left out. Calls of active or inactive are those of the source. Unless noted, the call rests on the fitted dose curve.
Potency means the concentration at half of the fitted maximal effect.

Chain of Nucleoprotein (Lymphocytic choriomeningitis virus (strain Armstrong)) (P09992 whole entry, looked up): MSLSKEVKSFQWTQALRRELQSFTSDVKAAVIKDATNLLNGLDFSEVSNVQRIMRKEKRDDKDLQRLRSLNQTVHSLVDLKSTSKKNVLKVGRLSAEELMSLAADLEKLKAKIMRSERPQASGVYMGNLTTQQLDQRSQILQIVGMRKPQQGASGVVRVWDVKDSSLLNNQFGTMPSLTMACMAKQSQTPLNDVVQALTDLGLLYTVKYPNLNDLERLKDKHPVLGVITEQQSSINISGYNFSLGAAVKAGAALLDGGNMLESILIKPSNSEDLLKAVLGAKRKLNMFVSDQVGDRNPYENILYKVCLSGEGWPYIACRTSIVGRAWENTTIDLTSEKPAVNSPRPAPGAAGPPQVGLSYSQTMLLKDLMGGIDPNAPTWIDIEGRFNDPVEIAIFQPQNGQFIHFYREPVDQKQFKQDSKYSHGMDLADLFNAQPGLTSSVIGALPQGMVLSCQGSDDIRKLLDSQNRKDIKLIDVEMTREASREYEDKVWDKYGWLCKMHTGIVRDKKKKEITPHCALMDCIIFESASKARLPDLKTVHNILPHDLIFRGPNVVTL

As to `CCCCCCCCCCCCCCCCCCCCCCCCCCCCCC`, the Potency result in test [1], in test [2], in test [3] and in test [4] was “inactive” in each case.
For the compound `C=C(C=O)C[C@@H]1C[C@H](O)C2OC3C[C@]4(C)OC5/C=C\CC6OC7C(CC=CCC6OC5CCCC4OC3CC2O1)OC1CC2OC3CC(=O)OC3C[C@@H](C)C[C@@]2(C)OC1C[C@@H]7C` (stereo not given in full), the Potency result in test [1], in test [2], in test [3] and in test [4] was “inactive” throughout.
Take `CC1=C[C@H]2[C@]3(O)C(C=C(CO)C[C@]2(O)C1=O)[C@@H]1C(C)(C)[C@]1(O)[C@H](O)[C@H]3C` (stereo not given in full): the Potency entry in test [1], in test [2], in test [3] and in test [4] was “inactive” each time.
For `O=C(OCC#CCSc1nnc(-c2cccc3ccccc23)o1)c1cc2ccccc2s1`, the Potency result in test [1], in test [2], in test [3] and in test [4] was “inactive” throughout.
Turning to `CC(C)(O)Cn1c(NC(=O)c2ccc(-c3cn[nH]c3)s2)nc2cc(CN3CCOCC3)ccc21`, the Potency in test [1] is 3.43 µM (active); in test [2], 3.43 µM (active); in test [3], 4.32 µM (active); in test [4] it was 10.9 µM (active).
As for `O=c1oc(-c2ccc(O)c(O)c2)cc2cc(O)cc(O)c12`, the Potency entry in test [1], in test [2], in test [3] and in test [4] was “inactive” each time.
On to `COc1cc2c(c(OC)c1OC)-c1c(cc(OC)c(OC)c1OC)C[C@](C)(O)[C@@H](C)C2`, for which the Potency entry in test [1], in test [2], in test [3] and in test [4] was “inactive” throughout.
On to `COc1cc2c(cc1O)C(Cc1ccc(O)cc1)NCC2` (stereo not given), for which the Potency result in test [1], in test [2], in test [3] and in test [4] was “inactive” in each case.
Regarding `C[C@@H]1C[C@@H]2OC(=O)[C@]3(C)[C@H]2[C@@H](OC3(C)O)[C@]2(C)C(=O)C=C[C@H]12` (stereo not given in full), the Potency result in test [1], in test [2], in test [3] and in test [4] was “inactive” throughout.
Take `COc1ccc(C(C)=O)cc1`: the Potency entry in test [1], in test [2], in test [3] and in test [4] was “inactive” each time.
In the case of `CC(C)(O)Cc1ccccc1`, the Potency entry in test [1], in test [2], in test [3] and in test [4] was “inactive” each time.
With `C/C=C1/C[C@@H](C)[C@@](C)(O)C(=O)OCC2=CCN3CC[C@@H](OC1=O)[C@@H]23`, the Potency result in test [1], in test [2], in test [3] and in test [4] was “inactive” each time.
Regarding `C=C[C@]1(C)Cc2occ(C)c2C[C@H]1C(=C)C(=O)O`, the Potency result in test [1], in test [2], in test [3] and in test [4] was “inactive” in each case.
Turning to `COc1cc2c(cc1OC)-c1cc3ccc4c(c3c[n+]1CC2)OCO4`, the Potency result in test [1], in test [2], in test [3] and in test [4] was “inactive” in each case.
Turning to `O=C1C=C(O)c2c(O)cc(O)c(O)c2C1=O`, the Potency entry in test [1], in test [2], in test [3] and in test [4] was “inactive” each time.
`C[C@H](NCc1ccc2c(c1)nc(NC(=O)c1ccc(-c3cn[nH]c3)s1)n2CCc1ccccc1)C(C)(C)C`: the Potency in test [1] was 10.9 µM (active); in test [2], 6.11 µM (active); in test [3], 12.2 µM (active); in test [4], 17.2 µM (active).
The matching figures for `CC(C)CNC(=O)/C=C/C=C/CCCC/C=C/c1ccc2c(c1)OCO2`: “inactive”, “inactive”, “inactive” and “inactive”.
The matching figures for `COC(=O)C1(Cc2ccc(O)cc2)OC(=O)C(O)=C1c1ccc(O)cc1` (stereo not given): “inactive”, “inactive”, “inactive” and “inactive”.
The matching figures for `CC1CCC2C(C)C3C(CC4[C@@H]5CC=C6C[C@@H](O)CC[C@]6(C)C5CC[C@]34C)N2C1` (stereo not given in full): “inactive”, “inactive”, “inactive” and “inactive”.
For the compound `O=C(OCCc1ccccc1)c1ccccc1`, the Potency result in test [1], in test [2], in test [3] and in test [4] was “inactive” in each case.
On to `C=C1C[C@H](O[C@@H]2O[C@H](CO)[C@@H](O)[C@H](O)[C@H]2O)[C@@H]2[C@H](OC(=O)[C@H]2C)[C@H]2[C@H](C)[C@@H](O)C[C@@H]12`, for which the Potency entry in test [1], in test [2], in test [3] and in test [4] was “inactive” throughout.
As to `CC(C)=CCC[C@](C)(O[C@@H]1O[C@H](CO[C@@H]2OC[C@H](O[C@@H]3OC[C@@H](O)[C@H](O)[C@H]3O)[C@H](O)[C@H]2O)[C@@H](O)[C@H](O)[C@H]1O)C1CC[C@]2(C)C1[C@H](O)CC1[C@@]3(C)CC[C@H](O)C(C)(C)C3[C@@H](O)C[C@]12C` (stereo not given in full), the Potency entry in test [1], in test [2], in test [3] and in test [4] was “inactive” throughout.
`CC[C@H]1OC(=O)[C@H](C)[C@@H](O[C@H]2C[C@@](C)(OC)[C@@H](O)[C@H](C)O2)[C@H](C)[C@@H](O[C@@H]2O[C@@H](C)C[C@H](N(C)C)[C@@H]2O)[C@](C)(O)C[C@@H](C)C(=O)[C@H](C)[C@@H](O)[C@]1(C)O`: the Potency entry in test [1], in test [2], in test [3] and in test [4] was “inactive” throughout.
For the compound `COc1ccc([C@@]23Oc4cc(OC)cc(OC)c4[C@]2(O)[C@H](O)[C@H](C(=O)N(C)C)[C@H]3c2ccccc2)cc1`, the Potency result in test [1], in test [2], in test [3] and in test [4] was “inactive” each time.
Take `COc1cc(C(=O)OC2C[C@H]3CC[C@@H](C2)N3)ccc1O` (stereo not given in full): the Potency entry in test [1], in test [2], in test [3] and in test [4] was “inactive” in each case.
Regarding `CC(=O)O[C@H](COc1c2ccoc2cc2oc(=O)ccc12)C(C)(C)O`, the Potency result in test [1], in test [2], in test [3] and in test [4] was “inactive” in each case.
For the compound `C[C@]12CCC3=C4CCC(=O)C=C4CC[C@@H]3[C@H]1CC[C@@]2(O)CC#N`, the Potency entry in test [1], in test [2], in test [3] and in test [4] was “inactive” in each case.
Consider `O=C1C=C(c2ccccc2)CO1`, for which the Potency result in test [1], in test [2], in test [3] and in test [4] was “inactive” each time.
As for `COc1cc2c(=O)c(-c3ccc(O)cc3)coc2cc1OC1OC(CO)C(O)C(O)C1O` (stereo not given), the Potency entry in test [1], in test [2], in test [3] and in test [4] was “inactive” each time.
`CC12C=CC(=O)C=C1CCC1C2CCC2(C)C(C(=O)CO)CCC12` (stereo not given): the Potency result in test [1], in test [2], in test [3] and in test [4] was “inactive” in each case.
